Test [1] in a line: HUVEC growth inhibition – cell-based, human, primary screen (AID 575;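 active = viability at or below 30% in both replicate assays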;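 note: 100% = median of untreated cell wells with 0.1% DMSO on each plate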). To be noted: HUVEC proliferation, CellTiter-Glo luminescence, 72 h; at 10 µM; stronger effect = lower value. A general note: ATP-based viability assays read luminescence as a measure of living cells.
Test [2] can be described thus: growth inhibitors of H69AR lung tumor, primary screen, human, duplicate replicates (AID 580;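 active = viability at or under a set limit in both replicates, limit being median viability minus 3 SD, cut at about 48% in these data, passing the limit was not always enough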;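 note: 100% = mean luminescence of untreated wells and 0% = no signal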). As to conditions: H69AR lung tumor cells viability, ATP luminescence, 72 h; at 10 µM; stronger effect = lower value.
The nature of test [3]: reversal of MRP1-mediated doxorubicin resistance, pilot screen, H69AR cells, doxorubicin co-treatment (AID 601;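 active = viability loss from added drug above about 55%, and viability with drug at most 40%, in both replicates, limit read from the data, passing the limit was not always enough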). To be noted: CellTiter-Glo, 72 h, at 10 µM; for differential viability (reversal): stronger effect = higher value.
Test [4] can be described thus: 384-well plate pilot, post-Golgi transport modulator project, inhibition of yeast transport mutant growth (AID 636; in the data active = inhibition above about 31%). As to conditions: absorbance 615 nm, about 18 h, stronger effect = higher value.
Test [5] can be described thus: growth suppression of yeast trafficking mutant, preliminary HTS, modulators of trafficking downstream of Golgi apparatus project, 1536-format plate, OD 615 nm (AID 637; in the data active = inhibition above about 30%). To be noted: yeast transport mutant growth, absorbance 615 nm, 18 h; stronger effect = higher value.
Test [6] can be described thus: OD615 S. cerevisiae growth inhibition, permissive medium, pilot counter-assay, permissive growth control for S. cerevisiae lifespan shortening project (AID 705;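 active = growth inhibition above 25% in both replicates, a cutoff set 3 SD above the mean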). As to conditions: OD615, 24 h, at 10 µM, stronger effect = higher value.
Test [7] is described as follows: Restrictive medium S. cerevisiae growth inhibition, OD615, pilot screen of yeast lifespan reduction project, restrictive growth control (AID 706;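 active = growth inhibition above a set limit, 3 SD over mean compound inhibition, in both replicates, cut at about 43% in these data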;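 note: modified DeaD lifespan yeast strain shifted to restrictive glucose medium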). To be noted: OD615, 48 h, at 10 µM, stronger effect = higher value.
Test [8] can be described thus: viability gain of MRP-1-high H69AR cells under doxorubicin, pilot screen, MRP-1 activator project, CellTiter-Glo, duplicate (AID 807).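 Note: compound pretreatment 18-22 h then 72 h combined with doxorubicin; 0% = doxorubicin alone and 100% = vehicle without doxorubicin.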 To be noted: H69AR viability with doxorubicin, CellTiter-Glo luminescence; at 10 µM; stronger effect = higher value.
A short description of test [9]: growth suppression of beta-catenin knockout HCT116, pilot screen, human colon tumor cells (AID 823;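 active = cell viability at or below a set limit in both duplicate runs, the limit being the all-compound median minus 4 SD, cut at about 23% in these data, passing the limit was not always enough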;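 note: 0% = wells killed by 20 µM Hyamine and 100% = untreated DMSO cell wells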). To be noted: CellTiter-Glo, 60 h, at 10 µM, stronger effect = lower value.
A short description of test [10]: growth suppression of PTEN-deleted HCT116, pilot screen, cell-based, HCT116 clonal line, CellTiter-Glo (AID 824;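 active = viability at or below 27.92% in each of two runs, the all-compound median minus 4 SD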;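 note: 0% = 20 µM Hyamine control and 100% = vehicle cell control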). As to conditions: 60 h, at 10 µM, stronger effect = lower value.
The nature of test [11]: inhibitors of the yeast RAM network, pilot screen, dse1pr::URA3 reporter, 5-FOA selection (AID 869;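 active = inhibition over a set limit, the all-compound mean plus 3 SD, in both replicate runs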;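 note: 0% = DMSO wells with no growth and 100% = 10 µM 1-NA-PP1 with full growth; RAM network block rescues cells from 5-FOA so hits raise OD615 growth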). As to conditions: S. cerevisiae dse1pr::URA3 5-FOA growth, OD615, 2 d; at 10 µM; stronger effect = higher value; strain carries analog-sensitive mutant Cbk1 kinase.
Test [12] can be described thus: RAM signaling pathway blockade in yeast – S. cerevisiae, Pdr1DBD-CYC8 efflux-inhibited sensitized strain, primary screen (AID 1298;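 active = RAM network inhibition above 8.4% in each of two replicates, 3 SD over the compound average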;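 note: 0% = DMSO untreated cells without growth and 100% = 10 µM 1-NA-PP1 full growth; higher means more yeast growth rescued from 5-FOA killing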). As to conditions: S. cerevisiae cbk1-as DSE1-URA3 strain, 5-FOA growth OD615, 2 d; at 50 µM; stronger effect = higher value.
The mark [13] stands for this setting: H69AR cells + 2 uM doxorubicin, measured here: viability with 2 uM doxorubicin, stronger effect = lower value.
Where [14] appears, read: H69AR cells, compound alone cytotoxicity.

Records with an inconclusive call do not appear. Active and inactive are the calls of the source.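 Rule for the calls, unless noted: active = viability increase at or above a cutoff of the median across tested compounds plus 3 SD (cut at about 8.5% in these data, passing the limit was not always enough); inconclusive = some gains above the cutoff, reason not given; inactive = the rest.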

`O=C(CCCCCn1c(=O)[nH]c2ccsc2c1=O)N1CCCCC1`: the viability – broadly, a read-out of living cells in per cent, often relative to untreated cells – in test [1] was 102% (inactive); in [2], 95% (inactive); in [3] (setting [13]), 89.2%; in test [3] (setting [14]), 95%; in test [9] it was 96.9% (inactive); in test [10] it was 99% (inactive). The differential viability (reversal) in test [3] (H69AR cells + 2 uM doxorubicin) was 5.84% (inactive). The inhibition (in general, the change of the read-out against control, counted positive when it falls) in test [4] is -2.5% (inactive); in test [5], 7.62% (inactive); in test [11], 0.36% (inactive). The growth inhibition is 1.02% (inactive) in test [6] and -1.91% (inactive) in [7]. The viability increase in [8] was -1.28% (inactive). For the same compound, in test [12], the RAM network inhibition is -0.43% (inactive).

In the case of `COCCn1c(=O)[nH]c2cc(C(=O)N3CCN(c4ccccc4OC)CC3)ccc2c1=O`, the viability was 110% (inactive) in test [1]; 85.8% (inactive) in test [2]; 91.4% in test [3] (setting [13]); 85.8% in test [3] (setting [14]); 104% (inactive) in test [9]; 99% (inactive) in test [10]. For the same compound, in [3] (H69AR cells + 2 uM doxorubicin), the differential viability (reversal) is -5.65% (inactive). Also, the inhibition in test [4] is -4.87% (inactive); in test [5] it was 0.32% (inactive); in test [11], 1.2% (inactive). Moreover, the growth inhibition in test [6] is -3.6% (inactive); in [7], -7.11% (inactive). Also, in test [8], the viability increase was -0.61% (inactive). Moreover, in test [12], the RAM network inhibition was 6.96% (inactive).

In the case of `COc1ccc(-c2nc(N3CCCC3)[nH]c(=O)c2C#N)cc1`, the viability in test [1] was 97% (inactive); in [2], 87.9% (inactive); in test [3] (setting [13]), 85.8%; in test [3] (setting [14]), 87.9%; in [9], 104% (inactive); in test [10] it was 90.7% (inactive). Besides, the differential viability (reversal) in test [3] (H69AR cells + 2 uM doxorubicin) was 2.17% (inactive). Further, the results for the inhibition in [4], in [5] and in test [11] were -1.45% (inactive), 0.79% (inactive) and 1.63% (inactive), respectively. In addition, the growth inhibition in [6] was 0.51% (inactive); in [7], 0.48% (inactive). Moreover, in [8], the viability increase was -0.94% (inactive). Also, in [12], the RAM network inhibition was 3.39% (inactive).

As to `COCCn1c(=O)[nH]c2cc(C(=O)NCCCN3CCN(c4ccc(F)cc4)CC3)ccc2c1=O`, the viability in [1] was 97.8% (inactive); in test [2], 100% (inactive); in test [3] (setting [13]), 96.6%; in test [3] (setting [14]), 100%; in [9], 86.2% (inactive). In addition, in test [3] (H69AR cells + 2 uM doxorubicin), the differential viability (reversal) is 3.64% (inactive). The inhibition in test [4] was 0% (inactive); in [5], -2.38% (inactive); in test [11], 0.63% (inactive). Also, the growth inhibition in test [6] was -12.8% (inactive); in test [7], -0.415% (inactive). Moreover, the viability increase in test [8] was -0.08% (inactive). Further, the RAM network inhibition in [12] is 8.31% (inactive).

`COc1ccc(-c2nn(-c3ccccc3)cc2/C=N/n2cnnc2)cc1OC`: the viability was 79.3% (inactive) in test [1]; 79.8% (inactive) in test [2]; 91% in [3] (setting [13]); 79.8% in test [3] (setting [14]); 88% (inactive) in test [9]; 84% (inactive) in [10]. The differential viability (reversal) in test [3] (H69AR cells + 2 uM doxorubicin) is -11.2% (inactive). The inhibition was -6.84% (inactive) in test [4], -0.63% (inactive) in test [5] and -0.92% (inactive) in test [11]. Moreover, the values for the growth inhibition in test [6] and in test [7] were 2.04% (inactive) and 17.4% (inactive), respectively. Further, the viability increase in test [8] was -4.33% (inactive). In addition, the RAM network inhibition in [12] is -1.68% (inactive).

As for `COc1ccccc1NC(=O)N(Cc1ccccc1)c1ccccn1`, the viability in [1] is 83.4% (inactive); in test [2], 85.3% (inactive); in test [3] (setting [13]), 91.2%; in test [3] (setting [14]), 85.3%; in test [9], 87% (inactive); in test [10], 88.6% (inactive). In addition, the differential viability (reversal) in [3] (H69AR cells + 2 uM doxorubicin) was -5.91% (inactive). Moreover, the inhibition is -5.58% (inactive) in test [4], -4.92% (inactive) in test [5] and 2.24% (inactive) in [11]. The growth inhibition in [6] is -9.36% (inactive); in test [7] it was -2.62% (inactive). For the same compound, the viability increase in test [8] was 0.35% (inactive). The RAM network inhibition in [12] was 6.47% (inactive).

`O=C(NCCc1cccc(Cl)c1)c1cccnc1`: the viability was 87.9% (inactive) in [1]; 103% (inactive) in test [2]; 76.8% in test [3] (setting [13]); 103% in test [3] (setting [14]); 98.9% (inactive) in [9]; 98.3% (inactive) in test [10]. For the same compound, the differential viability (reversal) in test [3] (H69AR cells + 2 uM doxorubicin) was 26.5% (inactive). For the same compound, the inhibition in [4] is -2.21% (inactive); in test [5], 5.4% (inactive); in [11], 0.32% (inactive). The growth inhibition in [6] is -1.24% (inactive); in test [7], 10.7% (inactive). Moreover, the viability increase in test [8] was -0.51% (inactive). Also, in [12], the RAM network inhibition is 1.21% (inactive).

With `CC(C(=O)Oc1ccc2c(c1)OCO2)N1C(=O)c2ccccc2C1=O` (configuration not stated), the viability is 79.5% (inactive) in test [1]; 84.3% (inactive) in test [2]; 94.4% in test [3] (setting [13]); 84.3% in [3] (setting [14]); 99.3% (inactive) in [9]; 105% (inactive) in test [10]. In addition, in [3] (H69AR cells + 2 uM doxorubicin), the differential viability (reversal) was -10.1% (inactive). For the same compound, the inhibition in [4] was -1.69% (inactive); in test [5], 1.27% (inactive); in test [11], 1.38% (inactive). Also, the growth inhibition in test [6] is -0.745% (inactive); in test [7] it was 13.1% (inactive). The viability increase in test [8] is -1.6% (inactive). Besides, the RAM network inhibition in test [12] is 0.12% (inactive).

Consider `CCn1c(CCNC(=O)c2ccc(OC)c(OC)c2)nc2ccccc21`, for which the viability in test [1] is 103% (inactive); in test [2], 83.2% (inactive); in [3] (setting [13]), 76.6%; in [3] (setting [14]) it was 83.2%; in test [9], 102% (inactive); in test [10], 99.2% (inactive). In addition, in test [3] (H69AR cells + 2 uM doxorubicin), the differential viability (reversal) was 6.54% (inactive). For the same compound, the inhibition in test [4] is -5.92% (inactive); in test [5], -2.22% (inactive); in test [11], 1.87% (inactive). The growth inhibition in test [6] was -10.8% (inactive); in test [7], -11.1% (inactive). The viability increase in test [8] was -2.22% (inactive). The RAM network inhibition in [12] is 4.36% (inactive).

With `N#Cc1nc(-c2ccc(Cl)cc2)oc1NCCc1ccccn1`, the viability is 102% (inactive) in test [1]; 104% (inactive) in test [2]; 96% in [3] (setting [13]); 104% in test [3] (setting [14]); 97.3% (inactive) in test [9]. Further, the differential viability (reversal) in test [3] (H69AR cells + 2 uM doxorubicin) is 7.66% (inactive). Besides, the inhibition in test [4] is 0.39% (inactive); in test [5], 5.4% (inactive); in [11], 1.07% (inactive). In addition, the growth inhibition in test [6] was 1% (inactive); in test [7] it was 0.83% (inactive). For the same compound, the viability increase in test [8] is -0.49% (inactive). Further, in test [12], the RAM network inhibition was 7.29% (inactive).

Take `CC(=O)Nc1nc(-c2ccccc2)nc(C)c1C(C)=O`: the viability in test [1] is 103% (inactive); in test [2], 94.4% (inactive); in test [3] (setting [13]), 87.3%; in test [3] (setting [14]), 94.4%; in [9], 93.4% (inactive); in [10], 99.5% (inactive). In addition, the differential viability (reversal) in [3] (H69AR cells + 2 uM doxorubicin) is 7.1% (inactive). Besides, the values for the inhibition in [4], in [5] and in test [11] were 0.13% (inactive), -2.22% (inactive) and 0.585% (inactive), respectively. Besides, the figures for the growth inhibition in [6] and in [7] were -9.85% (inactive) and -7.77% (inactive), respectively. For the same compound, the viability increase in test [8] was -0.66% (inactive). Also, in test [12], the RAM network inhibition was 5.92% (inactive).

The values above are taken from PubChem BioAssay.
